Measurements reported in ChEMBL document CHEMBL4513216, “Probing the Open Global Health Chemical Diversity Library for Multistage-Active Starting Points for Next-Generation Antimalarials” (ACS Infect Dis, 2020).
The whole screen tested about 69,000 compounds, of which about 8,600 (12%) showed an effect of 50% or more. This is one part of a sample in which strong results are shown more often than they occur.

The compounds below were run on Plasmodium berghei (assay: Screen against P. berghei liver stage (PbLuc), transformed with Luciferase, at 10uM). Settings: tested at 10 uM.
Assay type: functional, HepG2
Compound `CCN(c1ccsc1C(=O)N1CCCCC1)S(=O)(=O)c1ccccc1` has an INHIBITION of -10.8%. Compound `CC(C)N(C)C(=O)C1=NOC2(CCN(C(=O)c3ccncc3)C2)C1` (stereo unspecified) has an INHIBITION of 3.47%. Work on `O=C(CNc1cc(-n2cnnn2)ccc1F)Nc1cc(F)ccc1F` yielded an INHIBITION of 46.6%. Compound `CCNC(=O)[C@@H]1C[C@@H](NC(=O)CSC)CN1Cc1ccncc1` has an INHIBITION of 29.6%. `O=C(NCCc1ccco1)Nc1cc(C(F)(F)F)c[nH]c1=O` showed an INHIBITION of 4.8%. In the case of `Cc1cc(C)n(CCNCc2cc(-c3ccccc3)c[nH]c2=O)n1`, the INHIBITION is reported as 7.43%. With `c1cnc(N2CCCC(NCc3ccc(-n4ccnc4)cc3)C2)nc1` (stereo unspecified) the INHIBITION was 60.4%. With `COc1ccc(-c2csc3c2c(N)nc(=O)n3CCCN(C)C)cc1` the INHIBITION was 60.1%. Compound `COc1cc(COCC2CCN(Cc3cccnc3)CC2)cc(OC)c1` has an INHIBITION of 5.11%. Compound `CC(=O)Nc1nc(C(=O)NCCOc2ccc(C)cc2)cs1` has an INHIBITION of 49.2%. Work on `CC(C)(C)c1ncc(CNc2ccccc2SCCC(N)=O)s1` yielded an INHIBITION of 83.4%. Compound `Cc1cc(N2CCN(Cc3nccn3C)CC2)cc(C)n1` has an INHIBITION of 4.92%. For `CC(NC(=O)N1CCC2(C1)OCCO2)c1cccc(Cl)c1` (stereo unspecified), the INHIBITION was 5.58%. For `COc1ccc(CS(=O)(=O)CC(=O)NCc2ccccc2F)cc1F`, the INHIBITION was 40.3%. In the case of `O=C(c1cc(-c2cccs2)nc2ccccc12)N1CCN(CCO)CC1`, the INHIBITION is reported as 68.4%. `COc1ccc2c(c1)[nH]c1c(N(C)CC3OCCO3)ncnc12` gave an INHIBITION of -13.6%. `Cc1nn(C)cc1Cn1c(=O)ccc2ccccc21` was tested, and the INHIBITION was 33%. `Cc1oc(-c2cccc(F)c2F)nc1CN(C)CCC(C)(C)O` was tested, and the INHIBITION was 16%. With `Nc1nccc(C2CCN(CC3CC3)C2)n1` (stereo unspecified) the INHIBITION was 20.2%. `Cc1nnc(N2CCCC3(CN(c4cccc(F)c4)CCO3)C2)o1` (stereo unspecified) was tested, and the INHIBITION was 33%. `C=C(C)COc1ccccc1CNC(CC)c1ccnn1C` (stereo unspecified) gave an INHIBITION of 36.7%. `CN(CC1COc2ccccc2O1)C(=O)NCCCn1cccn1` (stereo unspecified) gave an INHIBITION of -14.4%. Work on `O=C1NCC[C@]12CN(Cc1ccoc1)C[C@H]2c1ccccc1` yielded an INHIBITION of -38.1%. In the case of `N#Cc1c(N2CCCCC2)nsc1-c1cccnc1`, the INHIBITION is reported as -0.621%. `CN(CCCc1cnn(C)c1)C(=O)C1CCC(=O)N(C2CCCC2)C1` (stereo unspecified) showed an INHIBITION of -7.85%. `O=C([C@H]1C[C@H]2CN(c3ncc(F)cn3)C[C@@H]1O2)N1CCCC1` was tested, and the INHIBITION was 41.2%. For `Cn1nc(C(C)(C)C)cc1NC(=O)Cn1ccnc1`, the INHIBITION was 11.2%. Work on `c1cnnc(N2CCCC(NCc3nc(-c4cccs4)no3)C2)c1` (stereo unspecified) yielded an INHIBITION of 60.3%. `CCN1CC2(CCC1=O)CCN(C(=O)c1ccc(C)cc1O)CC2` was tested, and the INHIBITION was 18.6%. `CN(Cc1ccco1)[C@@H]1CN(Cc2cccs2)C[C@@H]2CCCO[C@@H]21` was tested, and the INHIBITION was 31.4%. Work on `Cc1cccc(-c2nc(CN3CCCC3Cn3cc(C)cn3)no2)c1` (stereo unspecified) yielded an INHIBITION of 83.2%. Compound `CC(=O)N1CCC(N[C@@H]2CO[C@H](CNC(=O)c3cccs3)[C@H]2O)CC1` has an INHIBITION of 60.9%. `N#Cc1ccc(N2CCC3(CC2)CC(Oc2cccnc2)CO3)cc1` (stereo unspecified) gave an INHIBITION of 73.3%. Work on `O=S1(=O)NCC2(CCCN(Cc3cccnc3)C2)Oc2ncccc21` (stereo unspecified) yielded an INHIBITION of 40.8%. `CC(C)c1cc(NC(=O)CN2CCC(N3CCNC3=O)CC2)on1` was tested, and the INHIBITION was 17.3%. For `CCOc1ccc(CCCC(=O)N2CC[C@H](NC(C)=O)C2)cc1C`, the INHIBITION was 16%. `Cc1cncc(C(=O)N2Cc3ccccc3C3(CCN(C)CC3)C2)c1` gave an INHIBITION of 39.2%. `NCCO[C@H]1C[C@@H](O)C12CCN(Cc1c(F)cccc1F)CC2` was tested, and the INHIBITION was 52.2%. Work on `COC(=O)CCn1ccc(=O)c2ccc(OC)cc21` yielded an INHIBITION of -7.53%. `O=C(c1ccnnc1)N1CCN2C[C@H](Oc3cccc(F)c3)C[C@H]2C1` was tested, and the INHIBITION was 26.1%. Work on `COc1c(CNC2CCN(c3ccccn3)CC2)c(C(C)C)nn1C` yielded an INHIBITION of 40.2%. Compound `Cc1ccccc1CN1CCN(C(C)c2nc(C3CC3)no2)CC1` (stereo unspecified) has an INHIBITION of 5.7%. `Cc1ccc(C(=O)N2CCO[C@H]3[C@H](OCCN(C)C)CC[C@@H]32)cn1` gave an INHIBITION of -9.26%. In the case of `Cn1ccc(CN2CCC(CO)CC2)cc1=O`, the INHIBITION is reported as -10.8%. In the case of `N#Cc1ccccc1C(=O)NCCC1CN(Cc2ccco2)CCO1` (stereo unspecified), the INHIBITION is reported as 23.3%. `Cc1nn(C)c2nc(N3CCC(C(O)Cc4ccccc4)CC3)sc12` (stereo unspecified) showed an INHIBITION of 75.1%. `O=C(CCCNc1ncccn1)N1CCCC(n2cncn2)C1` (stereo unspecified) showed an INHIBITION of 27.6%. `O=C(c1cc[nH]n1)N(Cc1ccccc1)CC1CCC1` was tested, and the INHIBITION was 72.3%. `O=C(NCc1ccco1)c1cc[n+]([O-])cc1` was tested, and the INHIBITION was -10.0965%. In the case of `O=C(c1ccncc1)N1CCC(c2nc(O)cc(-c3ccncc3)n2)C1` (stereo unspecified), the INHIBITION is reported as 48.3%. `CC(C)c1nc(-c2ccnc(N3CCNCC3)n2)no1` gave an INHIBITION of 18.2%. Compound `CCc1nc(CN2CCCN(C(=O)c3ccccc3)CC2)cs1` has an INHIBITION of -155%. With `CC1(C)CC1(C(=O)N1CC(c2cccnc2)C1)c1ccccc1F` (stereo unspecified) the INHIBITION was 28.7%. `COc1ccc2c(c1)CCCN(C(C)C(=O)NC(N)=O)C2` (stereo unspecified) showed an INHIBITION of 1.79%. `COc1cccc(CN(C)Cc2nc(C(C)C)no2)c1` gave an INHIBITION of 61.9%. With `Cn1cc(-c2cc(C(F)(F)F)n(CCCN)n2)cn1` the INHIBITION was 21.9%. `CC(C)c1nc(CN(C)C(=O)c2ccc(CN3CCCCC3)cc2)cs1` showed an INHIBITION of 65.3%. Work on `Cc1occc(=O)c1OCc1noc(C(=O)NCC(C)C)n1` yielded an INHIBITION of 26.9%. Compound `CC(C)NC(=O)O[C@H]1COCCN(c2nc3ccccc3s2)C1` has an INHIBITION of -1.12%. For `CC(C(=O)N(C)Cc1noc(C2CCC2)n1)N1CCc2ccccc2C1` (stereo unspecified), the INHIBITION was 25.8%. `COc1ccccc1CN1CCC(c2nn(CCN)c3nccnc23)C1` (stereo unspecified) gave an INHIBITION of 52%. `Cc1ccc(S(=O)(=O)N2C[C@H]3C[C@H](NC(=O)c4cc(C)no4)[C@H]3C2)cc1` was tested, and the INHIBITION was 5.11%. For `COCCN(Cc1ccoc1)S(=O)(=O)c1ccc(F)c(Cl)c1`, the INHIBITION was -31.7%. Work on `Cc1nc(C)c(C(=O)N2CCC(O)(Cn3ccc4ccncc43)CC2)s1` yielded an INHIBITION of -57.4%. With `O=C(O)c1cccnc1N1CCN(Cc2ccc(F)cc2)C(CCO)C1` (stereo unspecified) the INHIBITION was 68.6%. Compound `CC[C@@H]1N(Cc2nccs2)CCC[C@]12CCC(=O)N2C` has an INHIBITION of -27%. Work on `O=C(NC1CCCC1)c1cnn2c(-c3ccco3)ccnc12` yielded an INHIBITION of -16.4%. With `CC(C)=CCN1CCOC(Cn2cccn2)C1` (stereo unspecified) the INHIBITION was 19.5%. `CC(C)c1nncn1CCNC(=O)c1c(O)cc(F)cc1F` was tested, and the INHIBITION was 8.86%. `Cc1cccc(-c2cc(-c3c(C)nn(CCO)c3C)c(C#N)c(N)n2)c1` was tested, and the INHIBITION was -13.2%. In the case of `O=C(NCC1CCCO1)c1nc2c(s1)CCCN2CC1CC1` (stereo unspecified), the INHIBITION is reported as -14.2%. In the case of `O=C(c1ccc[nH]1)N1CCCn2c(nnc2Cn2cccn2)C1`, the INHIBITION is reported as -17.2%. Compound `CNC(=O)c1ccc(N(C)C2CCC2)nn1` has an INHIBITION of -107%. Work on `CCn1nc(C)c(CNC(=O)C2COc3ccccc3C2)c1C` (stereo unspecified) yielded an INHIBITION of 15.9%. Compound `O=C(O)C1(n2ccc(-c3ccco3)n2)CCN(Cc2cccs2)CC1` has an INHIBITION of 43.4%. With `Cc1nn(C)c(C)c1NC(=O)CN1CCN(c2nccs2)C(C)C1` (stereo unspecified) the INHIBITION was 21.6%. For `CN1CC2(CCCN(CCOCc3ccccc3)C2)OC1=O` (stereo unspecified), the INHIBITION was 8.08%. In the case of `CC(C)(CNC(=O)c1ccc(Cl)o1)NC(=O)OC(C)(C)C`, the INHIBITION is reported as -60.9%. `COc1cc(CNCC(O)c2ccccc2F)cc2c1OCO2` (stereo unspecified) was tested, and the INHIBITION was -9.37%. For `CNc1cncc(C2CCCN2S(=O)(=O)c2ccccc2)n1` (stereo unspecified), the INHIBITION was -46.6%. In the case of `Cc1nc(CN2CC(CO)Oc3ccccc32)sc1C` (stereo unspecified), the INHIBITION is reported as -10.3%. `COc1ccccc1C1Cn2c(C)cnc2CN1Cc1c[nH]nc1C` (stereo unspecified) showed an INHIBITION of -14.2%. With `NS(=O)(=O)c1cc(C(=O)N2CCCCC2)cs1` the INHIBITION was 30.7%. In the case of `Cc1cc(C2CCCN(C(=O)Cc3csc(C(C)C)n3)C2)n[nH]1` (stereo unspecified), the INHIBITION is reported as -23.8%. `O=C(CN1CCC(c2nnc(C(F)(F)F)o2)CC1)NCc1ccccc1` showed an INHIBITION of -3.48%. Work on `Cc1nccn1-c1ccc(C(C)NCCc2ccccn2)cc1` (stereo unspecified) yielded an INHIBITION of 62.8%. For `Cc1cc(C)c(Cn2cncn2)cc1CN1CC[C@@H]2CC[C@H](C1)N2`, the INHIBITION was 19.4%. Work on `CCc1ccc(C(=O)O)cc1S(=O)(=O)N(C)c1cccc(C)c1` yielded an INHIBITION of 59.1%. For `CCNC(=O)[C@@H]1C[C@@H](N)CN1C(=O)CCc1ccc(C)c(C)c1`, the INHIBITION was 15.3%. In the case of `Cc1nn(C)c(C)c1C(=O)N1CCN(C(=O)CCC2CCCCC2)CC1`, the INHIBITION is reported as 28.7%. `CN(C(=O)c1ccc(Cl)c(S(C)(=O)=O)c1)c1ccccc1` gave an INHIBITION of 5.91%. `CC(C)(C)n1ncc2c1CCCC2NCc1cccc(C(N)=O)c1` (stereo unspecified) showed an INHIBITION of -8.4%. In the case of `CCC(C)(C)n1nnnc1C(c1cccs1)N1CCCCC1` (stereo unspecified), the INHIBITION is reported as 21.7%. With `COc1ccc(CN2CCn3cncc3C2)cc1Cn1cncn1` the INHIBITION was 16.1%. In the case of `Cn1ncc2c1C(COCC1CC1)CN(Cc1ccoc1)C2` (stereo unspecified), the INHIBITION is reported as 35.8%. Work on `CC(C)C1CN(C(=O)c2ccccc2)CCS1` (stereo unspecified) yielded an INHIBITION of 61.3%. Compound `NC(=O)C1CCN(C(=O)c2cc(S(=O)(=O)N3CCCC3)cs2)CC1` has an INHIBITION of 56.3%. In the case of `Cc1noc(C)c1CN1CCC2(CCN(Cc3cccc(F)c3)CC2)C1`, the INHIBITION is reported as 60.2%. Work on `CCS(=O)(=O)N1CCN(CCn2cccn2)c2nc(C)ccc2C1` yielded an INHIBITION of 26.3%. Compound `COc1ccc(-n2nnc(C(N)=O)n2)cc1` has an INHIBITION of -8.07%. In the case of `Cc1ccc(-c2nn(-c3cccc(F)c3)cc2CN(C)CCO)o1`, the INHIBITION is reported as 65.7%. Compound `CC(C)n1nnc(CC(=O)NCC2(c3cccc(F)c3)CCCC2)n1` has an INHIBITION of 26.7%. With `CCOc1cc(CNCc2nc(C)cc(=O)[nH]2)c(Cl)cc1OC(C)C` the INHIBITION was 39.6%. For `CCN(C(=O)CN1CCCN(c2nc(C)ns2)CC1)C1CC1`, the INHIBITION was 68.5%. `Cc1cc2c(=O)n(CC(=O)N3CCn4cccc4C3C(C)C)cnc2s1` (stereo unspecified) gave an INHIBITION of 3.4%. `Cc1ccccc1Cc1nc(CSc2nnc(N)n2C)no1` gave an INHIBITION of 10.7%.
